Bioassay records from PubChem.
Compounds with a hit are over-represented: about 1.2% of the library has one in this group of screens.
GPR7 antagonist: antagonists of human GPR7 (neuropeptides B/W receptor 1) | P48145 | GPR7-expressing cells, fluorescence antagonist assay | inhibition, % at 4.4 µM | actives 1.1% (n = 290,000) | AID 1861; in the data active = inhibition above about 16%, passing the limit was not always enough;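 note: cells stimulated with the agonist NPW; 0% = agonist with vehicle and 100% = vehicle without agonist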
VLA-4 inh: inhibition in a human VLA-4 binding assay; P13612; VLA-4 expressing cells, ligand binding flow cytometry; inhibition, % (about 7 µM as worked out from the volumes in the protocol); actives 0.2% (n = 330,000); AID 2557; in the data active = inhibition above about 50%
GASC-1 inh: blocks human GASC-1 demethylase activity; Q9H3R0; GST-JMJD2C(1-420) H3K9me3 demethylation, DELFIA europium; inhibition, % at 2.35 µM; actives 0.069% (n = 330,000);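 active = more than half of a compound's replicate wells show inhibition beyond 50%, single wells judged on their own value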;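 note: signal counts dimethyl H3K9 product captured on neutravidin plate; 0% = median of DMSO wells and 100% = 0.3 times that DMSO median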
Target sequence (Q9H3R0 1-420 limits assumed): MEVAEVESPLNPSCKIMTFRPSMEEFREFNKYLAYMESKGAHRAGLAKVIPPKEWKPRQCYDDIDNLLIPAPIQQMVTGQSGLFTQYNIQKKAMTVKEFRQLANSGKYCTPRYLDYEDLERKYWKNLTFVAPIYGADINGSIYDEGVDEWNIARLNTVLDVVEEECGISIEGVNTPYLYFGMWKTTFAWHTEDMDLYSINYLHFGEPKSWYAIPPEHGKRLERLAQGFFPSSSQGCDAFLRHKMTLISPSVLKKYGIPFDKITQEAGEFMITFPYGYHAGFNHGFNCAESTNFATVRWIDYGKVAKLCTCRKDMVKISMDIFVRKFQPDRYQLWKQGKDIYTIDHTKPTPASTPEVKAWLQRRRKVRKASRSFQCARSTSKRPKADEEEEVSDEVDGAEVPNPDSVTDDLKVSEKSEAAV
p-CIP stab down: p/CIP protein destabilization; actives 0.01% (n = 290,000); F442A p/CIP-EGFP cells, EGFP fluorescence, 16 h; decrease of EGFP signal, % at 10 µM;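 active = EGFP signal decrease of at least 30% at 10 µM or well 3 SD below plate mean, unless failing retest; inactive = the rest, including hits failing retest or dose response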
VLA-4 mod pick: human VLA-4 allosteric modulation in cherry picked compounds; shares compounds with VLA-4 inh; U937 cells, HUTS-21 LIBS mAb binding, flow cytometry; LDV ligand present at threefold Kd; inhibition, % at 6.7 µM; actives 2% (n = 1,300); in the data active = inhibition above about 40%;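 note: 0% = ligand without compound and 100% = no ligand background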
The depositor's hits bear a star; ? = inconclusive; · = no result shown; ! = not active in a repeat.

SMILES	GPR7 antagonist	VLA-4 inh	GASC-1 inh	p-CIP stab down	VLA-4 mod pick
Cc1ccccc1NC(=O)COC(=O)c1c[nH]c(=O)[nH]c1=O	-9.2	0.8	9.6	-1.9	·
COc1ccc(-c2c(C(F)(F)F)oc3c(CN4CCN(C)CC4)c(O)ccc3c2=O)cc1	-7.5	92.5*	-14.1	-4.0	2.1
C[C@@H]1CN([C@H](C)CO)C(=O)Cc2cc(NC(=O)Cn3cnnn3)ccc2O[C@@H]1CN(C)Cc1ccc(Cl)c(Cl)c1	·	4.0	18.6	·	·
CCN(C[C@H]1N[C@@](Cc2ccccc2)(C(=O)OC)[C@H]2C(=O)N(Cc3ccccc3)C(=O)[C@@H]12)C(C)=O	·	8.4	·	·	3.3
CCOc1ccc(OCc2ccc(C(=O)NCc3cccnc3)o2)cc1	-1.2	2.4	-6.2	-19.9	·
Cc1c(S(=O)(=O)N2CCC(C)CC2)c(=O)n(C)c(=O)n1C	·	50.4*	-9.1	·	2.6
CN(CC(=O)Nc1ccccc1Cl)CC(=O)c1c(N)n(Cc2ccccc2)c(=O)n(C)c1=O	·	6.2	1.6	·	·
COc1ccc(C(=O)c2cc([N+](=O)[O-])ccc2N2CCOCC2)cc1	17.0	31.1	-8.6	-9.1	47.0*
Nc1ccc(S(=O)(=O)c2ccccc2)nc1	-12.3	43.6	?	-7.3	-10.2
COc1cc(S(=O)(=O)Nc2cccc(C(=O)O)c2)c(OC)cc1Cl	-4.8	-3.7	5.0	4.0	·
NS(=O)(=O)c1ccc(CCNC(=O)COC(=O)Cc2c(F)cccc2Cl)cc1	-14.2	16.9	-15.3	0.1	·
COc1ccc(OC2C(=O)N(Cc3ccc(F)cc3)C2c2cc(OC)c(OC)c(OC)c2)cc1 (stereo not drawn)	-12.2	-3.2	3.8	3.9	·
CN1CC(=O)Nc2ccc(Br)cc2C1=O	1.7	52.2*	-19.0	-2.3	2.1
CN(C)c1ccc(N=Nc2ccccc2C(=O)OCC(=O)NCC2CCCCC2)cc1	-17.3	8.4	-6.8	3.2	·
C[C@H](NC(=O)c1[nH]cnc1C(=O)Nc1ccc(Cl)cc1)c1ccccc1	·	29.0	8.2	·	·
CNC(=O)c1ccc(N(Cc2ccccc2C)S(C)(=O)=O)cc1	-8.4	0.8	14.6	-4.4	·
Cc1ccc2nc(-c3ccc(NC(=S)NC4CC(C)(C)NC(C)(C)C4)cc3)sc2c1	51.9*	54.4*	-7.4	-9.2	30.6
C[C@]12CCC(=O)C=C1[C@H](O)C[C@@H]1[C@@H]2[C@@H](O)C[C@@]2(C)[C@H]1CC[C@]2(O)C(=O)CO	-9.7	19.2	-8.5	8.0	·
Cc1ccc2nc3c(cc2c1)CN(Cc1ccco1)C(=NCC1CCCO1)S3 (stereo not drawn)	-1.4	-8.8	4.1	-3.7	·
Cc1ccc(NC(=O)N(C)c2ccccc2)cc1	-18.1	-1.7	-3.4	-6.4	-6.7
O=c1c(O)c(-c2ccccc2)oc2cc(O)cc(O)c12	·	25.3	·	·	·
O=C(c1ccc(Cl)c(NC2=NC3CS(=O)(=O)CC3S2)c1)N1CCN(c2ccc(F)cc2)CC1 (stereo not drawn)	-3.3	15.0	-5.2	15.1	0.0
COc1cc(/C=C/C(=O)O)cc(OC)c1O	·	59.9*	-5.5	·	-8.6
Cc1cccc(C(=O)OCC(=O)N2CCCCCC2)c1C	·	-1.8	4.0	·	0.0
Cc1ccccc1NC(=O)/C=C1\SC(=O)NC1=O	-3.9	16.3	0.0	3.1	·
SMILES	GPR7 antagonist	VLA-4 inh	GASC-1 inh	p-CIP stab down	VLA-4 mod pick
CO/N=C/C(=N\Nc1ccc(OC)cc1)C(=O)c1ccc(OC)cc1	-8.1	91.0*	5.6	-0.6	-1.1
COc1cccc(C(=O)OCC(=O)NCCC2=CCCCC2)c1	·	3.6	-6.8	·	-1.1
O=C1CCCN1CC(=O)N1CCCC(N2CCN(c3cccc(Cl)c3)CC2)C1 (stereo not drawn)	0.5	6.3	-1.7	4.5	·
c1ccc(-c2sc3ccccc3c2-c2ccc(OCCN3CCOCC3)cc2)cc1	·	6.0	-11.2	·	-4.9
CCCCC[C@@H]1C=C(C(=O)O)[C@H](c2ccc(OC)c(OC)c2)N1S(=O)(=O)c1ccc(C)cc1	·	26.8	24.3	·	3.3
CCn1c(=N)n(CC(O)c2cccs2)c2ccccc21 (stereo not drawn)	-0.7	41.2	-7.1	-3.6	2.1
COc1ccc(NC(=S)N2CCCC(c3nc4ccc(C)cc4[nH]3)C2)c(OC)c1 (stereo not drawn)	14.4	54.3*	0.3	-4.1	15.0
COc1ccc2c(c1)CC(N1CCN(C)CC1)c1cc(OC)ccc1S2 (stereo not drawn)	·	12.2	2.4	·	·
Cc1ccc(N(CC2=NCCN2)c2cccc(O)c2)cc1	-10.0	55.5*!	-22.7	-8.0	5.6
CCOc1ccc(NC(=O)Nc2ccccc2SC)cc1	-15.2	67.4*	2.2	-17.6	6.5
C[C@]12C=CC(=O)C=C1CC[C@@H]1[C@@H]2[C@@H](O)C[C@@]2(C)[C@H]1CC[C@]2(O)C(=O)CO	3.8	59.1*	-10.6	-13.3	1.6
CC1C/C(=C/c2cccn2C)C(=O)/C(=C/c2cccn2C)C1 (stereo not drawn)	-2.3	-146.4	7.1	5.4	·
COC(=O)COc1ccc(NC(=O)C(c2ccccc2)c2ccccc2)cc1	-15.3	49.9*	-4.1	-13.7	13.6
COc1ccc(NC(=O)Nc2ccc3c(c2)C(=O)N([C@H](C)CO)C[C@H](C)[C@@H](CN(C)C(=O)NC2CCCCC2)O3)cc1	·	49.6*	-2.0	·	5.6
CCOC(=O)C1CCCN(S(=O)(=O)c2cc3[nH]c(=O)c(=O)[nH]c3cc2C)C1 (stereo not drawn)	10.3	50.4*	-4.1	-0.3	-6.7
CCOP(=O)(OCC)c1ccc2c(c1)C(=O)c1ccccc1CC2	·	0.0	-11.3	·	·
CC1CCCC(C)N1CCCNC(=O)c1ccc2nc(N3CCCCC3)sc2c1 (stereo not drawn)	0.2	50.7*	-6.3	-3.1	2.7
Nc1cccc(S(=O)(=O)Nc2ccccc2)c1	-12.0	20.0	8.0	-4.1	5.1
COc1ccc(/C=N/NC(=O)c2cccc(NC(C)=O)c2)c(C(=O)O)c1OC	-15.4	42.7	7.0	-5.1	0.5
COc1ccc(-c2nc3scc(-c4ccc(OC)c(OC)c4)c3c(=O)o2)cc1	-3.2	83.6*	0.0	-10.9	6.7
CC(=O)c1ccc(NS(=O)(=O)c2ccc(N)cc2)cc1	-2.4	7.1	5.1	0.6	-2.8
NC(=O)c1ccc(NC(=O)c2cc(S(=O)(=O)N3CCCCC3)ccc2N2CCOCC2)cc1	·	20.2	·	·	·
COc1cc(/C=N/NC(=O)c2ccncc2)c([N+](=O)[O-])cc1OC	-19.6	56.9*	-32.9	-2.6	-5.3
CCOC(=O)c1c(NC2=NS(=O)(=O)c3ccccc32)sc2c1CCC(C)C2 (stereo not drawn)	-15.8	60.0*	37.7	-7.9	5.4
NS(=O)(=O)c1ccc(NC(=O)c2ccc(CNS(=O)(=O)c3cc(C(F)(F)F)ccc3Cl)cc2)cc1	-5.5	0.8	9.2	-0.9	·
SMILES	GPR7 antagonist	VLA-4 inh	GASC-1 inh	p-CIP stab down	VLA-4 mod pick
CCCCC[C@@H]1C=C(C(=O)O)[C@H](c2ccc(F)cc2)N1S(=O)(=O)c1ccc(C)cc1	·	-22.4	-3.1	·	0.0
CN1CC(=O)Nc2ccccc2C1=O	-5.6	41.8	7.2	-8.3	-10.2
Cc1c(C(=O)N2CCN(c3cccc(Cl)c3)CC2)cccc1[N+](=O)[O-]	13.3	-4.1	24.0	0.1	·
CCOC(=O)Cn1cnc2c(nnn2-c2cccc(OC)c2)c1=O	-2.1	42.3	-3.6	-5.6	-27.3
CCc1nn2c(N3CCOCC3)cc(C)nc2c1-c1ccccc1	-13.9	45.1	16.9	4.7	12.7
O=C(NN(C(=O)c1ccccc1)c1ccccc1)c1ccccc1	-13.7	10.8	-3.7	-5.0	·
